The values that follow come from PubChem BioAssay (Tox21).

Each structure is given as a SMILES string. Results filed as inconclusive are left out. Values without a mark were called inactive. Activity calls are given as the source filed them. Calls follow the shape of the full dose curve. Non-standard residues stand in square brackets, D forms with d. Residues, ends and D or L forms follow the SMILES beside them. pGlu = O=C1CC[C@@H](C(=O)O)N1; Thz = O=C(O)[C@@H]1CSCN1
% is scaled to controls: 0 for no effect and ±100 for the full control effect; potency is read from the fitted curve at half-maximal effect.

A short description of the experiment: qHTS assay for small molecule agonists of the p53 signaling pathway (AID 651631). Also: nearly all actives have a fitted effect of over 15% in size. Conditions: HCT-116 p53RE-bla reporter, beta-lactamase FRET ratio, 16 h; series mostly up to 73.3 µM; activation: at the top concentration. From the text: U.S. Tox21 Program National Center for Advancing Translational Sciences [NCATS] NIH Chemical Genomics Center [NCGC] U.S. Environmental Protection Agency [EPA] National Institutes of Environmental Health Sciences [NIEHS] National Toxicology Program [NTP] U.S. Food and Drug Administration [FDA] Tox21 Assay Overview: p53, a tumor suppressor protein, is activated following cellular insult, including DNA damage and other cellular stresses. The activation of p53 regulates cell fate by inducing DNA repair, cell cycle arrest, apoptosis, or cellular senescence. The activation of p53, therefore, is a good indicator of DNA damage and other cellular stresses. The CellSensor p53RE-bla HCT-116 cell line (Invitrogen) contains a stably integrated beta-lactamase reporter gene under control of the p53 response elements. The activation of the reporter gene under culture conditions can be detected by fluorescence intensity. This cell line was used to screen the Tox21 compound library in a 1536-well plate format and to identify agonists that activate the p53 signaling pathway.
Tox21 Assay Protocol Summary: The p53RE-bla cells were dispensed at 4,000 cells/5 ul/well in 1536-well black wall/clear bottom plates using a Multidrop dispenser. After the assay plates were incubated at a 37 C/5% CO2 incubator for 5 hours, 23 nL of compounds dissolved in DMSO, positive controls or DMSO only was transferred to the assay plate by a pin tool. The plates were incubated at 37 C for 16 hours. After 1 uL of LiveBLAzerTM B/G FRET substrate was added using a Flying Reagent Dispenser, the plates were incubated at room temperature for 2 hours, and fluorescence intensity was measured by an Envision plate reader.
(In general: In qHTS, concentration-response curves come from the screen itself.)
For the compound `CCOC(=O)[C@H](CCc1ccccc1)N[C@H]1CCCN2CCC[C@@H](C(=O)O)N2C1=O`, the “activation” value was -1.71%. On the same count and under the same terms, the same measure for `O=C(NNCS(=O)(=O)O)c1ccncc1`: -3.01%; for `O=C(/C=C/c1cccc(F)c1)NC1CC1`: -2.87%.

With `CC(=O)OC[C@H]1O[C@@H](O[C@H]2[C@H](O)[C@@H](OC(=O)c3ccccc3C(=O)O)[C@H](O)O[C@@H]2COC(C)=O)[C@H](O)[C@@H](OC(=O)c2ccccc2C(=O)O)[C@@H]1O`, the “activation” value was -2.75%.

`CCC(=O)O[C@H]1CC[C@H]2[C@@H]3CCc4cc(O)ccc4[C@H]3CC[C@]12C`: the Potency was 33.5 µM (active). Same read-out and setting: the same measure for `CCCOc1ccc2nc(NC(=O)OC)sc2c1`: 1.5 µM (active). In the case of `C=C1CC2C3CCC4=CC(=O)C=C[C@]4(C)[C@@]3(F)[C@@H](O)C[C@]2(C)[C@@]1(O)C(=O)COC(C)=O` (stereo not given in full), the “activation” value is -0.859%. As for `CCCC(=O)N1CCCN(c2nc(N)c3cc(OC)c(OC)cc3n2)CC1`, the “activation” value was -2.22%.

Consider `COc1cc2[nH]c(C)c(CCN3CCN(c4ccccc4)CC3)c2cc1OC`, for which the “activation” value is -4.23%. With `C#C[C@]1(OC(C)=O)CC[C@H]2[C@@H]3CCC4=CC(=O)CC[C@@H]4[C@H]3CC[C@@]21C`, the “activation” value was -2.08%. Regarding `CO[C@@H]1[C@@H](O[C@@H]2O[C@H](C)[C@@H](O[C@H]3C[C@@](C)(O)[C@@H](OC(=O)CC(C)C)[C@H](C)O3)[C@H](N(C)C)[C@H]2O)[C@@H](CC=O)C[C@@H](C)[C@@H](O)/C=C/C=C/C[C@@H](C)OC(=O)C[C@H]1O`, the Potency entry was “inactive”. `NC(=O)Oc1ccc(Cc2ccccc2)cc1`: the “activation” value was -3.55%. For the compound `NCCCC[C@H](N)C(=O)O`, the “activation” value was 0.441%.

For the compound `CCCCCCCCCCCCCCCCSCC(COC)COP(=O)([O-])OCC[N+](C)(C)C` (stereo not given), the “activation” value is 4%. As to `CC(=O)Oc1cccc(C(=O)O)c1OC(C)=O`, the “activation” value was -2.16%. For `CS(=O)(=O)NC(=O)CCC/C=C\C[C@H]1C(=O)C[C@@H](O)[C@@H]1/C=C/[C@H](O)COc1ccccc1`, the “activation” value is -2.66%. Still for that read-out and setting: the same measure for `COc1ccc(/C=C/C(=O)OCCC(C)C)cc1`: 1.85%; for `CC(NNC(=O)c1ccccc1)c1ccccc1` (stereo not given): -4.79%; for `O=C(CO)[C@@H](O)[C@H](O)[C@@H](O)C(=O)O`: 1.46%. On to `CCN(CC)CCOC(=O)c1ccc(N)cc1Cl`, for which the “activation” value is -3.74%. Same read-out and setting: the same measure for `CCCCCCCCCCCCCCCCCC(=O)OCCO`: -2.22%. With `O=S(=O)(O)Oc1ccc(C(c2ccc(OS(=O)(=O)O)cc2)c2ccccn2)cc1`, the “activation” value was -2.01%. Turning to `CC1(C)S[C@@H]2[C@H](NC(=O)Cc3ccccc3)C(=O)N2[C@H]1C(=O)O`, the “activation” value is 3.52%. `CCC(C)C(C(=O)OCC[N+](C)(CC)CC)c1ccccc1` (stereo not given): the “activation” value was -2.19%. The same measure, in the same setting: the same measure for `O=S(=O)(O)CCCS(=O)(=O)O`: 5.34%.

`NC(=O)c1ccc[n+]([C@@H]2O[C@H](COP(=O)([O-])OP(=O)(O)OC[C@H]3O[C@@H](n4cnc5c(N)ncnc54)[C@H](O)[C@@H]3O)[C@@H](O)[C@H]2O)c1`: the “activation” value was 3.65% [at 34.7 µM]. On to `CC[N+](C)(C)Cc1ccccc1Br`, for which the “activation” value is -1.31% [at 34.7 µM]. Turning to `C=C1/C(=C\C=C2/CCC[C@]3(C)[C@@H]([C@H](C)OCCC(C)(C)O)CC[C@@H]23)C[C@@H](O)C[C@@H]1O`, the Potency was 11.9 µM (active).

In the case of `CC(=O)N[C@@H]1C(O[C@H]2O[C@H](C(=O)O)C(O)[C@H](O)[C@H]2O)[C@H](O)[C@@H](CO)O[C@H]1O[C@@H]1C(C(=O)O)O[C@@H](O[C@H]2[C@H](O)[C@@H](CO)OC(O)[C@@H]2NC(C)=O)[C@H](O)[C@H]1O` (stereo not given in full), the “activation” value was -3.21%. Regarding `CN1C(=O)CN2CCc3ccccc3C2c2cc(Cl)ccc21` (stereo not given), the Potency is 29.8 µM (active). As for `COc1ccc(C(=O)Nc2ccccc2CCC2CCCCN2C)cc1` (stereo not given), the “activation” value was -1.5%. Still for that read-out and setting: the same measure for `CCC(C)(C)OC(=O)N[C@@H](Cc1c[nH]c2ccccc12)C(=O)N[C@@H](CCSC)C(=O)N[C@@H](CC(=O)O)C(=O)N[C@@H](Cc1ccccc1)C(N)=O`: 1.45%. For `O=C(O[C@H]1CN2CCC1CC2)N1CCc2ccccc2[C@@H]1c1ccccc1`, the “activation” value was -2.01%. Regarding `O=C(O)c1ccc(NC(=O)[C@H](Cc2ccc(O)cc2)NC(=O)c2ccccc2)cc1`, the “activation” value was 0.3%.

Regarding `CCCC(CCC)C(N)=O`, the “activation” value was -2.3%. In the case of `O=C1CC[C@@H](C(=O)N2CSC[C@H]2C(=O)O)N1` ([pGlu]-[Thz]-OH), the “activation” value was 2.07%. Turning to `Cc1ccccc1OCC(O)CNCCOc1ccc(C(N)=O)cc1` (stereo not given), the “activation” value was -3.79%. Take `O=S(O)CNc1ccc(S(=O)(=O)c2ccc(NCS(=O)O)cc2)cc1`: the “activation” value was -2.91%. As to `O=C1NC(=O)[C@H]2[C@@H]1[C@@H]1C=C[C@H]2C1`, the “activation” value is -1.44%.

Turning to `CNC(=O)[C@H](Cc1c[nH]c2ccccc12)NC(=O)[C@@H](CC(=O)NO)CC(C)C`, the “activation” value was 2.02%.
